21 compounds from PubChem BioAssay (NCI) can be followed below.

Compounds without any hit were thinned out: in the full panel of roughly 79,000, 15% have a hit. A number with no mark means an inactive call. Activity calls are given as the source filed them. No stated cut-off is given here; in the data, active means growth inhibition above about 70%; inactive means the rest. Where a SMILES comes first, the peptide text is derived from it. [ ]: non-standard residue; d: D form. ξ: configuration not given here. ξPhe(4-N(CH2CH2Cl)2) = NC(Cc1ccc(N(CCCl)CCCl)cc1)C(=O)O; Aad = N[CH](CCCC(=O)O)C(=O)O

Experiment [1] is described as follows: NCI Yeast Anticancer Drug Screen. Data for the rad50 strain (AID 155).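 Further: 0% = growth of vehicle-only cultures of the same strain.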 The settings on record: S. cerevisiae rad50 strain growth inhibition; at 50.0 µM; hits give high values. Summed up: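 Compounds were tested on a yeast strain with an engineered DNA damage repair alteration; the reported value is growth inhibition normalised to vehicle treatment.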
Experiment [2] is described as follows: NCI Yeast Anticancer Drug Screen. Data for the mec2-1 strain (AID 157). To be noted: S. cerevisiae mec2-1 strain, at 50.0 µM, hits give high values. The essentials:
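Readout is yeast growth inhibition, normalised to vehicle-treated controls, in the mec2-1 strain exposed to compound.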

The nature of experiment [3]: NCI Yeast Anticancer Drug Screen. Data for the sgs1 mgt1 strain (AID 161).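 Further: 0% = growth of cultures given vehicle only.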 To be noted: S. cerevisiae sgs1 mgt1 strain, at 50.0 µM, hits give high values. Summed up: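 This yeast growth screen uses a strain with defined DNA-repair lesions; compound-treated growth is compared with vehicle-treated growth.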
Experiment [4] in a line: NCI Yeast Anticancer Drug Screen. Data for the cln2 rad14 strain (AID 165).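 Further: 0% = growth equal to vehicle treated cultures.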 The settings on record: S. cerevisiae cln2 rad14 strain, at 50.0 µM, hits give high values. The essentials: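 Relative to vehicle controls, growth inhibition of compound-treated cln2 rad14 yeast was recorded.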
A short description of experiment [5]: NCI Yeast Anticancer Drug Screen. Data for the bub3 strain (AID 167). The settings on record: S. cerevisiae bub3 mutant strain, at 50.0 µM, hits give high values. Summed up: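 Growth of a checkpoint-deficient yeast mutant is measured after compound exposure. Values represent inhibition relative to vehicle.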
Experiment [6] can be described thus: NCI Yeast Anticancer Drug Screen. Data for the mlh1 rad18 strain (AID 175). To be noted: S. cerevisiae mlh1 rad18 strain growth inhibition; at 50.0 µM; hits give high values. The essentials:
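Test agents were incubated with a yeast strain of defined genotype (DNA damage repair defect). Inhibition of growth was derived by comparison with vehicle-exposed cultures.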

Consider `O=C(N/N=C/c1cc(Cl)cc(Cl)c1[O-])c1ccccc1O.O=C(N/N=C/c1cc(Cl)cc(Cl)c1[O-])c1ccccc1O.[Cu+2]`, for which the growth inhibition in experiment [1] is -6.05%; in experiment [2] it was -16.2%; in experiment [3], -17.8%; in experiment [4] it was -38.2%; in experiment [5], -12.7%; in experiment [6], 12.3%.
As for `CCOP(N)(=O)SC` (stereo unspecified), the growth inhibition was -11.1% in experiment [1]; 8% in experiment [2]; -11.8% in experiment [3]; -12.8% in experiment [4]; -7.45% in experiment [5]; 23.6% in experiment [6].
For the compound `NNC(N)=NCCCC(N)C(=O)O` (stereo unspecified), the growth inhibition is -22% in experiment [1]; -42% in experiment [2]; -34.3% in experiment [3]; 5.2% in experiment [4]; -45.6% in experiment [5]; -16.6% in experiment [6].
As for `C=CCC1(O)CCC2C3CCC4=CC(=O)CCC4=C3C=CC21CC` (stereo unspecified), the growth inhibition in experiment [1] was 26.9%; in experiment [2] it was -7.35%; in experiment [3] it was 20.4%; in experiment [4], 19.9%; in experiment [5], 21.5%; in experiment [6], 21.6%.
`CCCOC(=O)C(C)(C)C(OP(OCCC)OCCC)=C(C)C`: the growth inhibition in experiment [1] is -7.35%; in experiment [2] it was 4.35%; in experiment [3], -2.5%; in experiment [4], -0.9%; in experiment [5], 1.4%; in experiment [6], 3.3%.
With `OCC1OC(n2nnc3cc(Cl)c(Cl)cc32)C(O)C1O` (stereo unspecified), the growth inhibition is 7.3% in experiment [1]; -0.8% in experiment [2]; 5.85% in experiment [3]; 11.3% in experiment [4]; 18.8% in experiment [5]; 21.7% in experiment [6].
`CCCCCCCCCCC[CH2][Hg][Cl]`: the growth inhibition in experiment [1] is 8.6%; in experiment [2], 3.15%; in experiment [3], 12.4%; in experiment [4], -18.6%; in experiment [5] it was -3.45%; in experiment [6], -3.1%.
With `CCCCC(=O)[O-].N.N.N.N.N.[Co+3].[O-][Cl+3]([O-])([O-])[O-]`, the growth inhibition is -19.9% in experiment [1]; 19.4% in experiment [2]; -18.4% in experiment [3]; 21.4% in experiment [4]; -0.3% in experiment [5]; -16% in experiment [6].
As to `CCOc1cc(OCC)c(OCC)cc1/C=C/[N+](=O)[O-]`, the growth inhibition in experiment [1] is 90% (active); in experiment [2] it was 92.7% (active); in experiment [3], 93.7% (active); in experiment [4], 77% (active); in experiment [5] it was 89.5% (active); in experiment [6] it was 95.2% (active).
For the compound `CCC[CH2][Sn]([Br])([c]1ccccc1)[c]1ccccc1`, the growth inhibition in experiment [1] was 99% (active); in experiment [2], 99% (active); in experiment [3], 99.4% (active); in experiment [4], 99.1% (active); in experiment [5] it was 99% (active); in experiment [6], 98.9% (active).
For the compound `NC1(C(=O)O)CCCC1`, the growth inhibition in experiment [1] is -21.1%; in experiment [2] it was -21.9%; in experiment [3] it was -15.2%; in experiment [4] it was -63.8%; in experiment [5], -1.5%; in experiment [6], -28.1%.
Regarding `Oc1ccc(Br)cc1`, the growth inhibition was 1.15% in experiment [1]; -18.1% in experiment [2]; -14.4% in experiment [3]; -14.3% in experiment [4]; -15.1% in experiment [5]; -6.5% in experiment [6].
On to `C1=CC2C=CC(C=C1)[PH+]2c1ccccc1.[C-]#[O+].[C-]#[O+].[C-]#[O+].[C-]#[O+].[C-]#[O+].[Cr]` (stereo unspecified), for which the growth inhibition in experiment [1] is -30.4%; in experiment [2] it was 2.1%; in experiment [3] it was -9.25%; in experiment [4] it was 21.4%; in experiment [5], -2.15%; in experiment [6] it was -9.35%.
As for `C#CCN(C)C(=O)N(CC#C)N=O`, the growth inhibition in experiment [1] is 15.2%; in experiment [2], -4.95%; in experiment [3], 1.75%; in experiment [4], -11%; in experiment [5], -6.55%; in experiment [6], -23.4%.
On to `O=C(Nc1ccc(S(=O)(=O)F)cc1)/C(=C\c1ccc([N+](=O)[O-])cc1)c1cccc(Cl)c1`, for which the growth inhibition in experiment [1] was 12.4%; in experiment [2], 4.3%; in experiment [3], -18.2%; in experiment [4], 31.4%; in experiment [5], -0.7%; in experiment [6], 11.1%.
Regarding `CCCC[C@H]1C(=O)O[C@H](C)[C@H](NC(=O)c2cccc(NC=O)c2O)C(=O)O[C@@H](C)[C@@H]1OC(=O)CC(C)C`, the growth inhibition is 18.4% in experiment [1]; 12.5% in experiment [2]; 30.9% in experiment [3]; 16.4% in experiment [4]; 13.6% in experiment [5]; 44.2% in experiment [6].
Consider `ClC1CC2CC1C1CNCC21` (stereo unspecified), for which the growth inhibition in experiment [1] was -15.2%; in experiment [2], -14.6%; in experiment [3], -4.05%; in experiment [4], -15.8%; in experiment [5], -1.05%; in experiment [6] it was -21%.
In the case of `O=C(O)C(Cc1cnc[nH]1)N1C(=O)c2ccccc2C1=O` (stereo unspecified), the growth inhibition was -16.6% in experiment [1]; -12.9% in experiment [2]; -1% in experiment [3]; -24.9% in experiment [4]; -10% in experiment [5]; -8.85% in experiment [6].
Regarding `NC1=Nc2ccccc2Sc2ccccc21`, the growth inhibition was -19.2% in experiment [1]; -38.8% in experiment [2]; -44.5% in experiment [3]; 2.5% in experiment [4]; -23.5% in experiment [5]; -33.8% in experiment [6].
Regarding `CCOC(=O)C(Cc1ccc(N(CCCl)CCCl)cc1)NC(=O)C(CCC(=O)O)NC(=O)C(Cc1ccc(O)cc1)NC(=O)C(CCCC(=O)O)NC(=O)C(N)Cc1ccc(O)cc1` (stereo unspecified) (H-Y[Aad]YE[ξPhe(4-N(CH2CH2Cl)2)]-OEt; configuration not given here), the growth inhibition in experiment [1] is 7.7%; in experiment [2], 13.9%; in experiment [3], -6.5%; in experiment [4] it was 14.8%; in experiment [5] it was 8.05%; in experiment [6], 30.3%.
Turning to `CCOP(=O)(Cc1ccc(N)cc1)OCC`, the growth inhibition was -23% in experiment [1]; -34% in experiment [2]; -21.2% in experiment [3]; 19.9% in experiment [4]; -23.9% in experiment [5]; -14.2% in experiment [6].
